Read-out in test [1]: Human Leukocyte Antigen - DR isotype (HLADR), HLA-DRA (gene 3122)
The experiment in a line: BSK_3C_HLADR: BioMAP Diversity Plus: 3C Assay for Human Leukocyte Antigen - DR isotype (HLADR) Biomarker Activity (AID 2283019). The note with it: primary human endothelial cells (HUVEC); actives raise or lower the signal. Summed up: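 Primary human umbilical vein endothelial cells (3C system) were dosed with compound and cell-surface HLA-DR was quantified by ELISA at 24 h. Activity was fitted bidirectionally against DMSO as negative control and baseline.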

Read-out in test [2]: Interleukin-8 (IL8), CXCL8 (gene 3576)
The experiment in a line: BSK_3C_IL8: BioMAP Diversity Plus: 3C Assay for Interleukin-8 (IL8) Biomarker Activity (AID 2283020). To be noted: primary human endothelial cells (HUVEC); actives raise or lower the signal. Summed up: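 IL-8 was measured by ELISA in HUVEC cultures 24 h after chemical dosing, with gain or loss of signal fitted relative to DMSO. Parallel SRB total-protein staining tracked overt cytotoxicity.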

Read-out in test [3]: Monokine induced gamma interferon (MIG), CXCL9 (gene 4283)
The experiment in a line: BSK_3C_MIG: BioMAP Diversity Plus: 3C Assay for Monokine induced gamma interferon (MIG) Biomarker Activity (AID 2283021). The note with it: primary human endothelial cells (HUVEC); actives raise or lower the signal. In outline:
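ELISA measurement of MIG in human umbilical vein endothelial cells 24 h after treatment. Cytotoxicity tracked by SRB staining in parallel cultures; gain or loss of signal fitted relative to DMSO.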

Test [4] is described as follows: BSK_3C_SRB: Viability Assessment in the BioMAP Diversity Plus: 3C Assay (AID 2283023).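 Also: fitted both ways against DMSO so a hit may be signal rise or drop.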 To be noted: primary human endothelial cells (HUVEC). In outline:
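Primary human umbilical vein endothelial cells in the 3C system were read 24 h after compound dosing. Total protein was stained with 0.1% sulforhodamine B after 10% TCA fixation and read at 560 nm, with bidirectional fitting against DMSO as baseline.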

Read-out in test [5]: Matrix Metallopeptidase 1 (MMP1), MMP1 (gene 4312)
The experiment in a line: BSK_BE3C_MMP1: BioMAP Diversity Plus: BE3C Assay for Matrix Metallopeptidase 1 (MMP1) Biomarker Activity (AID 2283024). To be noted: primary human bronchial epithelial cells; actives raise or lower the signal. In outline: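 ELISA measurement of MMP-1 after 24 h compound exposure of primary human bronchial epithelial cells. Changes in either direction fitted relative to DMSO; parallel SRB staining checked overt cytotoxicity.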

Test [6] in a line: BSK_3C_Vis: BioMAP Diversity Plus: 3C Assay for Morphology Visualization (AID 2283025).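 Also: fitted both ways so gain or loss versus DMSO counts.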 The note with it: primary human endothelial cells (HUVEC). Summed up: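 Light-microscopy visualization of HUVEC cultures at 24 h post-treatment, with DMSO as baseline for bidirectional fitting.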
Read-out in test [7]: Pselectin, SELP (gene 6403)
The experiment in a line: BSK_4H_Pselectin: BioMAP Diversity Plus: 4H Assay for Pselectin Biomarker Activity (AID 2283026). To be noted: primary human endothelial cells (HUVEC); actives raise or lower the signal. Summed up: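 ELISA of surface P-selectin on HUVEC, 24 h after dosing, with parallel SRB staining (0.1% after 10% TCA fixation, 560 nm) for overt cytotoxicity. Activity fitted in both directions relative to DMSO.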

Test [8] can be described thus: BSK_4H_SRB: Viability Assessment in the BioMAP Diversity Plus: 4H Assay (AID 2283027).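 Also: cells exposed to compound for 24 h before staining.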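 As to AC50: curves fitted both ways versus DMSO so AC50 may be loss or gain.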 The note with it: primary human endothelial cells (HUVEC). Summed up: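 Cytotoxicity read-out in primary human endothelial cells: after 24 h compound exposure, cells were TCA-fixed (10%), stained with 0.1% SRB and absorbance taken at 560 nm. Values fitted in both directions relative to DMSO.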

Test [9] can be described thus: BSK_BE3C_SRB: Viability Assessment in the BioMAP Diversity Plus: BE3C Assay (AID 2283028).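 As to AC50: fitted both ways so AC50 may mark signal gain or loss versus DMSO.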 To be noted: primary human bronchial epithelial cells. Summed up:
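Human primary bronchial epithelial cells were exposed to test chemicals for 24 h. Total protein in parallel cultures was then measured by staining with 0.1% sulforhodamine B after 10% TCA fixation, with absorbance read at 560 nm. Activity was fitted bidirectionally against DMSO.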

Read-out in test [10]: Thrombomodulin, THBD (gene 7056)
The experiment in a line: BSK_3C_Thrombomodulin: BioMAP Diversity Plus: 3C Assay for Thrombomodulin Biomarker Activity (AID 2283029). The note with it: primary human endothelial cells (HUVEC); actives raise or lower the signal. Summed up: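 ELISA measurement of thrombomodulin on HUVEC surface 24 h after chemical dosing; activity fitted in both directions relative to DMSO vehicle.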

Read-out in test [11]: Urokinase-type plasminogen activator receptor (uPAR), PLAUR (gene 5329)
Description: BSK_4H_uPAR: BioMAP Diversity Plus: 4H Assay for Urokinase-type plasminogen activator receptor (uPAR) Biomarker Activity (AID 2283030). To be noted: primary human endothelial cells (HUVEC); actives raise or lower the signal. In outline: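 Primary human umbilical vein endothelial cells were exposed to chemical for 24 h before cell-surface uPAR was quantified by ELISA. Activity was fitted bidirectionally against the DMSO negative control baseline.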

Read-out in test [12]: Vascular endothelial growth factor receptor 2 (Homo sapiens) (UniProt P35968)
The experiment in a line: BSK_4H_VEGFRII: BioMAP Diversity Plus: 4H Assay for Vascular endothelial growth factor receptor 2 (VEGFR2) Biomarker Activity (AID 2283031). The note with it: primary human endothelial cells (HUVEC); actives raise or lower the signal. Summed up: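 Primary human umbilical vein endothelial cells in the BioMAP 4H system were dosed with test chemical, and 24 h later VEGFRII was measured by ELISA. Activity was fitted bidirectionally against DMSO as negative control and baseline.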

Read-out in test [13]: Human Leukocyte Antigen - DR isotype (HLADR), HLA-DRA (gene 3122)
The experiment in a line: BSK_BE3C_HLADR: BioMAP Diversity Plus: BE3C Assay for Human Leukocyte Antigen - DR isotype (HLADR) Biomarker Activity (AID 2283032). To be noted: primary human bronchial epithelial cells; actives raise or lower the signal. In outline:
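Cell-surface HLA-DR ELISA readout at 24 h after dosing in the BE3C primary human lung bronchial epithelial system; gain or loss of signal against DMSO, with parallel sulforhodamine B staining of total protein for overt cytotoxicity.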

Read-out in test [14]: Interferon-gamma inducible Protein 10 (IP10), CXCL10 (gene 3627)
Description: BSK_BE3C_IP10: BioMAP Diversity Plus: BE3C Assay for Interferon-gamma inducible Protein 10 (IP10) Biomarker Activity (AID 2283034). To be noted: primary human bronchial epithelial cells; actives raise or lower the signal. In outline: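 IP-10 quantified by ELISA in human primary bronchial epithelial cell cultures at 24 hours post-dosing. Gain or loss of signal fitted relative to DMSO; parallel SRB staining assessed overt cytotoxicity.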

Read-out in test [15]: Monokine induced gamma interferon (MIG), CXCL9 (gene 4283)
The experiment in a line: BSK_BE3C_MIG: BioMAP Diversity Plus: BE3C Assay for Monokine induced gamma interferon (MIG) Biomarker Activity (AID 2283035). The note with it: primary human bronchial epithelial cells; actives raise or lower the signal. Summed up:
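ELISA quantified MIG after 24 h exposure of primary bronchial epithelial cultures, analysed in both directions relative to DMSO. Cytotoxicity tracked in parallel cultures by sulforhodamine B staining.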

Read-out in test [16]: Transforming growth factor beta 1 (TGFb1), TGFB1 (gene 7040)
Description: BSK_BE3C_TGFb1: BioMAP Diversity Plus: BE3C Assay for Transforming growth factor beta 1 (TGFb1) Biomarker Activity (AID 2283036;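 as to outcome: TGF-b1 protein level measured by ELISA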). The note with it: primary human bronchial epithelial cells; actives raise or lower the signal. In outline:
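ELISA readout of TGF-b1 from human lung bronchial epithelial primary cells, taken 24 h post-treatment. Gain or loss of signal fitted relative to DMSO baseline, with parallel SRB staining for overt cytotoxicity.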

Read-out in test [17]: Plasminogen activator inhibitor-1 (PAI1), SERPINE1 (gene 5054)
The experiment in a line: BSK_BE3C_PAI1: BioMAP Diversity Plus: BE3C Assay for Plasminogen activator inhibitor-1 (PAI1) Biomarker Activity (AID 2283037). To be noted: primary human bronchial epithelial cells; actives raise or lower the signal. In outline:
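PAI-1 was measured by ELISA in human primary bronchial epithelial cultures 24 h after chemical dosing, with cytotoxicity checked by SRB total-protein staining in parallel cultures. Activity was fitted in both directions relative to DMSO.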

Read-out in test [18]: urokinase plasminogen activator (uPA), PLAU (gene 5328)
The experiment in a line: BSK_BE3C_uPA: BioMAP Diversity Plus: BE3C Assay for urokinase plasminogen activator (uPA) Biomarker Activity (AID 2283038).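 Also: uPA protein level quantified by ELISA in cell cultures; uPA read one day after compound addition.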 To be noted: primary human bronchial epithelial cells; actives raise or lower the signal. In outline: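 Human primary bronchial epithelial cells were exposed to chemical for 24 h, then uPA levels were measured by ELISA. Responses were fitted bidirectionally against DMSO as negative control and baseline. Parallel SRB staining of total protein gauged overt cytotoxicity.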

Read-out in test [19]: Urokinase-type plasminogen activator receptor (uPAR), PLAUR (gene 5329)
The experiment in a line: BSK_BE3C_uPAR: BioMAP Diversity Plus: BE3C Assay for Urokinase-type plasminogen activator receptor (uPAR) Biomarker Activity (AID 2283039).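 Also: cells exposed to compound for one day before measurement.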 The note with it: primary human bronchial epithelial cells; actives raise or lower the signal. Summed up:
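uPAR levels were measured by ELISA after 24 h compound treatment of primary human bronchial epithelial cells, fitted in both directions relative to DMSO. Parallel SRB staining served as the cytotoxicity read-out.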

Read-out in test [20]: Vascular cell adhesion molecule 1 (VCAM1), VCAM1 (gene 7412)
Description: BSK_4H_VCAM1: BioMAP Diversity Plus: 4H Assay for Vascular cell adhesion molecule 1 (VCAM1) Biomarker Activity (AID 2283033).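 Also: cell-surface VCAM-1 protein measured by ELISA.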 To be noted: primary human endothelial cells (HUVEC); actives raise or lower the signal. In outline:
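VCAM-1 ELISA read 24 h after chemical dosing of HUVEC in the BioMAP 4H system, with gain or loss of signal fitted relative to DMSO. Parallel SRB staining (560 nm) checked overt cytotoxicity.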

Activity calls are given as the source filed them. The calls were made as follows: active = hit-call score of the fitted dose curve at least 0.9, where 1 is the maximum; inactive = score below 0.9.

As to `CC(C)Nc1nc(Cl)nc(NC(C)C)n1`, the outcome in [1], in test [2], in [3], in test [4], in test [5] and in test [6] was inactive. Also, the result in test [7], in [8], in [9], in [10], in [11] and in [12] was inactive. For the same compound, the outcome in test [13], in test [14], in test [15], in test [16], in [17] and in test [18] was inactive. In test [19], the outcome was inactive.
A word on the AC50: it is the concentration at which the activity in the assay is half-maximal. Take `COP(=S)(OC)SCn1nnc2ccccc2c1=O`: the values for the AC50 in test [1] and in [7] were 30.2 µM (active) and 35.1 µM (active), respectively. Also, the result in [2], in test [3], in [4], in test [5], in test [6] and in [8] was inactive. Also, the outcome in [9], in [10], in test [11], in test [12], in test [13] and in test [14] was inactive. The result in test [15], in [16], in [17], in test [18] and in test [19] was inactive.
With `CC1(C)CON(Cc2ccccc2Cl)C1=O`, the outcome in [1], in test [2], in [3], in test [4], in test [5] and in test [6] was inactive. Moreover, the result in test [7], in test [8], in [9], in test [10], in test [11] and in test [13] was inactive. In addition, the outcome in test [14], in test [15], in [17], in test [18] and in [19] was inactive. The AC50 in test [16] was 37.2 µM (active).
Turning to `CC(C)Oc1cccc(NC(=O)c2ccccc2C(F)(F)F)c1`, the result in test [1], in test [2], in test [3], in test [5], in test [6] and in [7] was inactive. Further, the result in test [8], in test [9], in test [10], in [11], in [13] and in [14] was inactive. In addition, the outcome in test [15], in [16], in test [17], in test [18] and in [19] was inactive. In addition, in [4], the AC50 is 11.6 µM (active).
Take `COC(=O)N(C(=O)N1CO[C@@]2(C(=O)OC)Cc3cc(Cl)ccc3C2=N1)c1ccc(OC(F)(F)F)cc1`: the outcome in test [1], in test [2], in test [3], in [5], in [6] and in test [10] was inactive. In addition, the outcome in [11], in test [12], in [20], in test [15], in [16] and in test [17] was inactive. Moreover, the result in [18] and in test [19] was inactive. Further, the concentration at half-maximal activity (AC50) in test [4] is 3.97 µM (active); in test [7], 5.19 µM (active); in test [8], 7.13 µM (active); in test [9], 5.81 µM (active); in test [13], 13.8 µM (active); in [14], 11 µM (active).
In the case of `CN=C=S`, in test [1], the AC50 is 8.86 µM (active). The result in test [2], in [3], in test [4], in test [5], in test [6] and in test [7] was inactive. Also, the outcome in [8], in test [9], in [10], in test [11], in [12] and in test [13] was inactive. The result in test [14], in test [15], in [16], in test [17], in test [18] and in test [19] was inactive.

The values are drawn from PubChem BioAssay (EPA / NIEHS).
